Source: PubChem BioAssay AID620 (Sanford-Burnham Center for Chemical Genomics, 2007)
Hit rate of the full screen: of about 87,000 compounds, about 360 (0.41%) were called active. No stated cut-off is given here; in the data, active means cytotoxicity above about 50%; inactive means the rest. The list comes from a sample in which actives are over-represented; it also holds similar structures and randomly drawn compounds.

test: cytotoxicity in HT1080 fibrosarcoma cells, cell-based, fluorescence readout (AID 620); conditions: HT1080 viability, at 10 µM, hits give high values;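 further: cells exposed to compound overnight then 4 h with Alamar Blue; 0% = vehicle DMSO and 100% = killing control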

| Compound | cytotoxicity |
| --- | --- |
| COc1cc(C(=O)N2CCN(c3cc(Cl)ccc3Cl)CC2)cc(OC)c1OC | 66% (active) |
| O=C(Nc1cccc(-c2nc3ccccc3o2)c1)c1ccc(N2C(=O)C3C4C=CC(C4)C3C2=O)cc1 (stereo not given) | 21.5% (inactive) |
| CC(=O)NC1=NN(C(C)=O)C(C)(c2cccs2)S1 (stereo not given) | 65.3% (active) |
| CC(=O)OC(C(=O)NC1CCCCC1)c1ccc(C#N)cc1 (stereo not given) | -3.2% (inactive) |
| CCOC(=O)N1CCN(S(=O)(=O)c2ccc(OCC)c(C)c2)CC1 | 4.4% (inactive) |
| Cc1ccc(NC(=O)c2oc3c(c2C)C(=O)CC(C)(C)C3)cc1 | -0.8% (inactive) |
| CC(=O)Nc1ccc2c(c1)nc(CN1CCCC1)n2C | -8.7% (inactive) |
| CC1=CC(=O)C=C(C)C1=NOS(=O)(=O)c1ccccc1 | 51.3% (active) |
| CCC(=O)NCC(c1cccs1)N1CCOCC1 (stereo not given) | -3.1% (inactive) |
| Clc1ccc(C2C3=C(Nc4ncnn42)c2ccccc2CC3)cc1 (stereo not given) | -2.4% (inactive) |
| O=C(c1cnn2cccnc12)N1CCN(c2ccccc2)CC1 | 6.5% (inactive) |
| COc1ccc(Nc2nc(N3CCCC3)c3ccccc3n2)cc1 | 19.5% (inactive) |
| Cc1c(C(N)=O)sc2ncn(CC(=O)N3CCC(C)CC3)c(=O)c12 | 0.9% (inactive) |
| O=C(C1CC1)N1CCN=C1SCc1ccccc1 | -4.5% (inactive) |
| O=C(CSc1nc2ccccc2[nH]1)Nc1cc(C(F)(F)F)ccc1N1CCOCC1 | -2.4% (inactive) |
| COc1ccc(CCN/C=C2/CC(=O)NC2=O)cc1OC | 0.2% (inactive) |
| COC(=O)c1[nH]c2c(c1C)C(=O)CC(c1cccs1)C2 (stereo not given) | 58.6% (active) |
| Cc1ccc(-n2c(C)nc3c(cnn3-c3ccc(F)cc3)c2=O)cc1 | -1.6% (inactive) |
| COc1ccc(N2CCN(c3ncnc4nc[nH]c34)CC2)cc1 | -6.5% (inactive) |
| Cc1ccc2cc(-c3noc(C4CCCCC4)n3)c(=O)[nH]c2c1 | -0.9% (inactive) |
| CCOC(=O)c1c(C)cc(=O)oc1C | -21.5% (inactive) |
| COC(=O)[C@@H]1C[C@@H]2CC[C@@H](O)C[C@@H]2N1Cc1ccc(Cl)cc1 | 4.3% (inactive) |

| Compound | cytotoxicity |
| --- | --- |
| COC(=O)c1ccc(Cl)c(NS(=O)(=O)c2ccc3c(c2)OCCO3)c1 | 35.5% (inactive) |
| O=C(O)CNc1nc(-c2ccccc2)nc2ccccc12 | -10.9% (inactive) |
| Cc1cc(C)c(C)c(S(=O)(=O)NCC(=O)N2CCCC2)c1C | 6.8% (inactive) |
| CCOC(=O)c1c(C)[nH]c(C(=O)OCC(=O)Nc2cc(C)ccc2OC)c1C | -1.2% (inactive) |
| O=C(CNS(=O)(=O)c1ccc(F)cc1)N1CCN(c2ccccc2)CC1 | 7% (inactive) |
| O=C(N1CCOCC1)N1CCN(c2ccccn2)CC1 | 6.2% (inactive) |
| COc1ccc(-n2nnnc2SCC(=O)NCCc2ccc(OC)c(OC)c2)cc1 | -21.1% (inactive) |
| Cc1c(C(=O)OCC2CCCO2)[nH]c2c1C(=O)CC(c1ccco1)C2 (stereo not given) | 52.9% (active) |
| CC(C)CNS(=O)(=O)c1ccc(CCC(=O)N2CCOCC2)cc1 | 2.1% (inactive) |
| CCN(CC)S(=O)(=O)c1ccc(Br)c(OC)c1 | -1.2% (inactive) |
| COc1ccc(C2=Nn3c(nnc3-c3ccccc3)SC2)cc1OC | 11.6% (inactive) |
| Cc1onc(-c2ccccc2)c1C(=O)Nc1cc(C(F)(F)F)ccc1N1CCOCC1 | 59.2% (active) |
| COc1ccc(C2=NOC(C(=O)NCc3cccs3)C2)cc1 (stereo not given) | 7.4% (inactive) |
| CCOc1ccc(NC2=NC(C(=O)NCc3ccccc3)CC(=O)N2)cc1 (stereo not given) | 7.4% (inactive) |
| O=C(O)CSCCc1ccccn1 | 8.2% (inactive) |
| Cn1c(SCc2ccccc2Cl)nc2ccccc21 | 30.7% (inactive) |
| COCCCNC(=O)c1cccc(C(=O)NCCCOC)c1 | 0.6% (inactive) |
| Cc1ccc(C)c(CN2C(=O)C3(OCCCO3)c3ccccc32)c1 | -5.2% (inactive) |
| CCOC(=O)C1=C(C)NC2=C(C(=O)CC(c3cccs3)C2)C1c1cccs1 (stereo not given) | 5.7% (inactive) |
| CC1=CC(C)(C)N(C(=O)CSc2nccn2C)c2cc(C)ccc21 | -6.8% (inactive) |
| CCn1cnc2cc(NS(=O)(=O)c3ccc(C)cc3)ccc21 | 11.7% (inactive) |
| Cc1ccc(NC2=C/C(=N\S(=O)(=O)c3cccs3)c3ccccc3C2=O)c(C)c1 | 61.6% (active) |

| Compound | cytotoxicity |
| --- | --- |
| COc1ccc(-c2c/c(=N\c3nc(-c4ccccc4)c(C)s3)c3ccccc3o2)cc1O | 60% (active) |
| COc1ccccc1NC(=O)c1oc2ccccc2c1NC(=O)c1ccco1 | 0.3% (inactive) |
| CN(C)c1ccc(C(=O)c2ccccc2)cc1 | -16.8% (inactive) |
| COc1ccc(S(=O)(=O)Nc2cc3c4c(oc3c3ccccc23)CC(C)(C)CC4=O)cc1 | -13.5% (inactive) |
| CCOc1ccc(S(=O)(=O)Nc2cc(OC)ccc2OC)cc1 | 59.8% (active) |
| COc1ccc(-n2nnnc2S(=O)(=O)Cc2ccc(C(=O)O)cc2)cc1 | 11.4% (inactive) |
| Cc1ccc(C(=O)c2c(C)oc3c2C(=O)C(=O)c2ccccc2-3)cc1 | -5.2% (inactive) |
| CCOC(=O)c1c(C)[nH]c(C)c1C(=O)CSc1nnc(-c2ccc(OC(F)F)cc2)o1 | 0.8% (inactive) |
| CCCCOc1ccc(S(=O)(=O)Nc2cc(OC)ccc2OC)cc1 | 4.8% (inactive) |
| O=C(COc1ccccc1)N1CCN(S(=O)(=O)c2ccc(Cl)cc2)CC1 | 17.2% (inactive) |
| O=C1c2[nH]nc(-c3ccccc3O)c2C(c2cccc(Cl)c2)N1Cc1ccco1 (stereo not given) | 3.9% (inactive) |
| CCn1ncc(C2=NOC(C(=O)NCCc3ccccc3)C2)c1C (stereo not given) | 4.4% (inactive) |
| CCCn1c(=N)c(C(=O)NC2CCCC2)cc2c(=O)n3cccc(C)c3nc21 | 9.1% (inactive) |
| Cc1ccc(S(=O)(=O)N2C(=S)SCC2(C)C)cc1 | 14.3% (inactive) |
| Cc1c(C(=O)OCCOC(C)C)[nH]c2c1C(=O)CC(C)(C)C2 | -5.6% (inactive) |
| CCC(=O)Nc1nonc1-c1nc2ccccc2n1Cc1ccc(Cl)c(Cl)c1 | -2.7% (inactive) |
| CCOC(=O)COc1cccc2c(=O)n(CC(=O)NCc3ccc4c(c3)OCO4)ccc12 | 13.3% (inactive) |
| COc1ccc(-c2n[nH]c(C)c2-c2ccc(Cl)cc2)c(O)c1 | -10.8% (inactive) |
| CN1Cc2cc(C(=O)c3cc(Cl)cc(CSc4ncccn4)c3O)cnc2NC1=O | 70.1% (active) |
| Cc1ccc(CN2CCN(C(=O)CCN3C(=O)c4ccccc4C3=O)CC2)cc1 | 6.3% (inactive) |
| Cc1ccc(NC(=O)CN2CCCCCC2)c(Br)c1 | -14.9% (inactive) |
